# According to the supplement of paper PMC6555819:
# How the values were obtained:
# Assay in all cases: PBM binding z-score (relative to random genomic background probes); higher = stronger binding; sequences stand for … in GC…GCGATTGACAGCGTAGAATGAAGG
# [1] = tested on: PPARg:RXRa IVT, anti-PPARg (NR concentration 270 nM, RXRa partner concentration 90 nM)
# How it was run: (§1)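 On custom Agilent 4×180K arrays, double-stranded probes with 34-nt variable regions carried direct-repeat seeds, single-nucleotide variants, half-site ablations or random human genomic background. Ligand-free nuclear receptor dimers were applied for 1 h, and binding was read with antibodies against each partner (one per run). Binding z-scores come from regression-normalized fluorescence, with the random background probes as reference.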
# [2] = tested on: PPARg DBDmut:RXRa IVT, anti-PPARg (DBD mutation: PPARg1 K132A/R137A, NR concentration 270 nM, RXRa partner concentration 90 nM)
# How it was run: as §1
# [3] = tested on: PPARg DBDmut IVT, anti-PPARg (DBD mutation: PPARg1 K132A/R137A, NR concentration 270 nM)
# How it was run: as §1
# [4] = tested on: PPARg homodimer (NR concentration 180 nM)
# How it was run: as §1
# [5] = tested on: PXR:RXRa (NR concentration 270 nM, RXRa partner concentration 90 nM)
# How it was run: as §1
# [6] = tested on: PXR homodimer (NR concentration 270 nM)
# How it was run: as §1
# [7] = tested on: RARa:RXR (NR concentration 270 nM, RXRa partner concentration 90 nM)
# How it was run: as §1
# [8] = tested on: RARa homodimer (NR concentration 270 nM)
# How it was run: as §1
# [9] = tested on: RARb:RXRa (NR concentration 270 nM, RXRa partner concentration 90 nM)
# How it was run: as §1
# [10] = tested on: RARb homodimer (NR concentration 270 nM)
# How it was run: as §1
Sequence,PBM binding z-score [1],PBM binding z-score [2],PBM binding z-score [3],PBM binding z-score [4],PBM binding z-score [5],PBM binding z-score [6],PBM binding z-score [7],PBM binding z-score [8],PBM binding z-score [9],PBM binding z-score [10]
CGTCCAAGGACAATGCTAGGTCAGTGAAAGCATT,0.25,-1.55,-0.865,0.328,0.242,0.0712,0.502,-0.127,2.03,2.48
TAGCCTAGTTCATTCAGGGGCCAGTATAGAAAGC,1.45,-0.019,0.583,0.283,1.29,0.885,0.991,-0.411,1.72,1.64
CCTTACGGGTCACTCCAGGTCATAGCATCGGAGT,4.39,-0.278,-0.144,2.14,6.17,1.15,4.49,0.835,4.25,4.42
TAGCCTAGGTTATGGGCCAGTATACCACGCGAAC,0.996,-0.249,-0.26,0.0998,-0.0911,-0.214,0.27,-0.107,0.734,0.24
AGAATGAGGTTACCAAAGGTCAGGGAAACGCTTG,4.54,1.08,0.912,4.43,6.1,1.49,6.53,1.28,4.91,5.13
AATACAGGGTCACGAGGCCAGAGTAGGTACGAAT,5.74,2.21,2.16,3.03,4.43,0.257,5.27,1.39,5.07,4.14
CCTACTGGGCCACTAAAGGTCATTGATTCAGTGA,5.37,0.801,0.225,3.43,5.12,1.79,5.18,1.26,3.89,4.55
CGAACTAGGTCACCCAGGACAGTGAATACATTGA,8.55,3.12,2.38,2.12,1.88,1.13,2.54,1.21,4.25,3.34
CCTTACGGGTTACTCCAGGTTATAGCATCGGAGT,0.994,0.298,-0.838,0.398,2.52,0.558,1.68,0.599,1.02,0.561
CGTCAAAGGTCAAGGTAACGTAACAGAAAGCAGC,6.15,3.88,3.1,4.75,5.33,0.602,6.56,2.85,–,5.16
CGTCCAAGGTCAATGCTAGATCAGTGAAAGCATT,3.17,-0.125,0.742,2.99,3.36,0.745,3.86,1.18,4.94,3.73
ATATGTAGGATAGCTGGGGTCATTCAGACTAGGC,2.82,0.891,1.52,5.47,5.76,2.24,5.49,1.21,2.54,3.16
TATACAAGGTCAAAGGCCAGAGTACGAATGTCGA,5.15,1.68,2.18,2.34,4.53,0.743,5.37,0.491,5.27,4.35
TACCCTAGGTCATTGGGCCAGTATAGTACGCATC,4.36,0.464,0.484,1.89,1.94,0.578,2.56,0.228,3.87,3.25
ACTTAAGGGTCAACGAGGTTATAGCACGCGTATA,4.06,2.52,3.33,4.43,6.26,6,6.74,2.01,5.29,4.31
TAGCCTAGGTCACATCGGGCCAGTATACGCTATA,3.51,0.246,-0.263,0.979,2.26,-0.395,2.25,-0.254,3.84,2.63
CCTAGTTGGTCAAGGTCACACCCGCTATAGGTAC,3.67,0.989,0.599,3.09,3.95,2.06,4.02,1.87,4.12,4.39
ATATGTAGGTTAGCTGGGGTCCTTCAGACTAGGC,5.77,1.74,2.65,1.13,1.33,0.206,2.3,0.538,0.851,0.736
CCGAGTTGGTCAAGGTCACACACGCTATAGGTAC,3.09,0.702,0.995,3.6,4.94,5.4,4.96,2.02,4.17,4.42
CGCACTAGGTCATCCAGGACAGTGAATACATTGA,8.07,2.66,1.65,1.92,1.97,0.888,2.65,0.479,3.88,3.11
ATATGTAGGTTAGCTGAGGTCATTCAGACTAGGC,6.48,2.26,1.4,3.04,6.68,6.09,4.95,1.7,3.34,4.04
ATATGTAGGTTACATCCGGGTCATCCAGGCTATG,7.51,3.31,2.5,2.45,3.45,1.14,3.67,0.961,2.3,3.26
CGTCCAAGGTCAAGGTCAATGAAAGAGACTCGAA,5.34,2.6,2.44,4.82,5.3,1.41,5.88,3.2,5.75,4.92
CCGACTGGGGCAAGGTCACCATAACGCACAGCCA,4.62,0.00337,-0.825,2.64,3.25,0.544,3.76,0.752,4.25,4.23
